Screens (PubChem BioAssay)
This is a sample that favours compounds with a hit; in the whole collection about 8.1% have one here.
PINK1 modulator – modulators of PINK1 expression; PINK1 immunofluorescence, high-content cytometry, 24 h; Potency, µM (top dose mostly 76.6 µM), for inactives: at the highest dose activation (PINK1 increase), hits mostly activators; hit rate 0.2% among 410,000; active = well fitted activation curve with a large enough effect; inconclusive = small, poorly fitted or top-dose-only effect; cell line not stated here; also: % of control where 0% means no effect; nearly all actives have a fitted effect of over 65% in size
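Stable cell line treated 24 h with compounds at 5 concentrations (CCCP controls), then fixed and immunostained for PINK1 plus nuclear and cell stains; PINK1 immunofluorescence quantified by laser-scanning microplate cytometry.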
ClpP mod – qHTS Assay for Activators of ClpP; Potency, µM (highest dose often 57.5 µM), for the others: at the top dose activity change, negative = active; ATP-dependent Clp protease proteolytic subunit (Bacillus subtilis (strain 168)), P80244; hit rate 1.9% among 340,000; purified B. subtilis ClpP, FRET peptide cleavage, 20 min; AID 651965, 2013; active = well fitted falling curve with a large enough effect; inconclusive = small, poorly fitted or top-dose-only effect; inactive = no such curve, though single readings can be large or run the other way; also: the source files actives as falling curves though it sought activators and does not explain the sign; nearly all actives have a fitted effect of over 65% in size
Target sequence (P80244 whole entry, looked up): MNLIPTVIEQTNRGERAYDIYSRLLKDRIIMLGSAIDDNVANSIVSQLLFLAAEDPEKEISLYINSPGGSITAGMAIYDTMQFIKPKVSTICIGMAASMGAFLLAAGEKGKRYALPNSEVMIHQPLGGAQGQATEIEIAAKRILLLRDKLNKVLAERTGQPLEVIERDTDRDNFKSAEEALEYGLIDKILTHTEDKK
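FRET quenching reversal measured ClpP activation: 10 microg/mL B. subtilis ClpP at pH 8 with the FRET-FV decapeptide, read at 430 nm after 320 nm excitation. The 20-min minus 0-min signal was scaled between DMSO/no-enzyme wells and ADEP (5.8 microM final).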
Sfp PPTase inh – inhibitors of Bacillus subtilis Sfp phosphopantetheinyl transferase; Q9F4F7; Biochemical Sfp PPTase activity, qHTS; Potency, µM, without a hit: largest response in the series, negative = inhibition, most hits filed as inhibitors; hit rate 3.5% among 310,000;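 also: the enzyme is Sfp with the accession as filed and its product quenches rhodamine fluorescence; 0% = enzyme reaction without inhibitor and -100% = no enzyme wells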
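With Hepes-Na pH 7.6 buffer containing 10 mM MgCl2, Sfp (15 nM) modified BHQ-2-YbbR (12.5 uM) using rhodamine-CoA (5 uM). Two reads 30 minutes apart at 525/598 nm yielded each well's rate.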
Epigenetic derep – derepresses silenced GFP reporter in murine cells | murine LDR cells, GFP reporter derepression, 30 h | Potency, µM (doses to about 53.9 µM), for inactives: at the top dose GFP activation, usual class: activators | hit rate 0.2% among 280,000; also: % of control where 0% means no effect; nearly all actives have a fitted effect of over 60% in size
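Derepression of a silenced CMV-GFP reporter in murine LDR cells is scored by enumerating GFP-positive cells with a laser-scanning microplate cytometer after 30 hours of treatment at 37 C.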
VP16 counter – Gal4-VP16 reporter inhibition counter-screen | Potency, µM (highest dose often 53.6 µM), for the others: top-dose activity, negative = inhibition, hits mostly inhibitors | hit rate 3.5% among 310,000 | AID 2546 | Drosophila S2 Gal4-VP16 UAS-luciferase, luminescence, 20 h;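 also: Gal4-VP16 expression switched on by copper sulfate through the metallothionein promoter; % is scaled to controls: 0 for no effect and ±100 for the full control effect; nearly all actives have a fitted effect of over 50% in size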
RORgamma inh – blocks mouse ROR gamma transcriptional activity; Drosophila S2 Gal4-RORgamma UAS-luciferase reporter, 20 h; Potency, µM (top dose mostly 53.6 µM), inactives show top-dose activity change, negative = inhibition, actives largely listed as inhibitors; hit rate 5.4% among 310,000; AID 2551; also: % is scaled to controls: 0 for no effect and ±100 for the full control effect; nearly all actives have a fitted effect of over 60% in size
Target sequence (P51450 whole entry, looked up, the tested form may be a part): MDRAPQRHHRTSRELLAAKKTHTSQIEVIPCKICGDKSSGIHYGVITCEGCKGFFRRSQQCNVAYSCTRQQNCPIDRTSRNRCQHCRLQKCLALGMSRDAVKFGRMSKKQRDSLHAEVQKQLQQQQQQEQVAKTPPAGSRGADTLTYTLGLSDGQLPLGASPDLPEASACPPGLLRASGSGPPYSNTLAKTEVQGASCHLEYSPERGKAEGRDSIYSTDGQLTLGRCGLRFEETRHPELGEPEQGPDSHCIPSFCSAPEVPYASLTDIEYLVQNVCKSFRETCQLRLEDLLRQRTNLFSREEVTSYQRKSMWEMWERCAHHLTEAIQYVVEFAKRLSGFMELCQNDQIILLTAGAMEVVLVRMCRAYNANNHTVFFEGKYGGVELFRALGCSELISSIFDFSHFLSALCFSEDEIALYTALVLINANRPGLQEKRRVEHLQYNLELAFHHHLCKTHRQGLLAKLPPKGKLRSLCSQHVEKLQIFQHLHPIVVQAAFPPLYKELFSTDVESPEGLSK
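Compounds are pin-transferred onto Drosophila Schneider cells expressing a copper-inducible Gal4–ROR gamma transactivation domain fusion. After 1 hr, copper sulfate is added to 700 uM final; luciferase is read 20 hr later.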
* hit, by the source's call; [ ] = dose if it differs, or a comment. Unless noted, calls follow the shape of the dose curve; as a rule, active = well fitted curve in the direction sought with a large enough effect; inconclusive = small, poorly fitted or top-dose-only effect, or another doubt; inactive = no such curve, though single readings can be large; an effect the other way counts as inactive or inconclusive. Potency is read from the fitted curve at half-maximal effect.

For Cc1ccc2cc(CN(Cc3ccco3)C(=O)c3cccs3)c(=O)[nH]c2c1 the results were PINK1 modulator 5%, ClpP mod inconclusive, Sfp PPTase inh 25µM*, Epigenetic derep 0%, VP16 counter 12% and RORgamma inh 20%.
`COc1ccc(/C=N/Nc2nc(Nc3ccccc3)nc(N3CCCC3)n2)cc1[N+](=O)[O-]` gave PINK1 modulator 4%, Sfp PPTase inh 0%, Epigenetic derep -5%, VP16 counter -30% and RORgamma inh 13µM*.
COc1ccc(Cl)cc1NC(=O)CSc1nc2c([nH]c3ccccc32)c(=O)n1-c1ccccc1 was read as PINK1 modulator 2%, ClpP mod -29% and Epigenetic derep inconclusive.
`O=C(NCC(c1cccnc1)N1CCN(c2ccccc2)CC1)OCc1ccccc1` (stereo not drawn) gave PINK1 modulator -2%, ClpP mod 0%, Sfp PPTase inh 7%, Epigenetic derep 0%, VP16 counter -7% and RORgamma inh -14%.
Cc1ccc2ccc(C(Nc3cccc(C(F)(F)F)c3)c3cccnc3)c(O)c2n1 (stereo not drawn) was read as PINK1 modulator -2%, ClpP mod 3%, Sfp PPTase inh 14%, Epigenetic derep -1%, VP16 counter inconclusive and RORgamma inh 7.1µM*.
For CCc1ccc2c(c1)c(=O)c(S(=O)(=O)c1ccccc1)cn2CC(=O)Nc1cc(C)ccc1C the results were PINK1 modulator 6%, ClpP mod -13% and Epigenetic derep 0%.
Screening CCN1CCN(c2cc(C)c3cc(NC(=O)c4cc(OC)c(OC)c(OC)c4)ccc3n2)CC1 returned PINK1 modulator 8%, ClpP mod inconclusive and Epigenetic derep 16%.
CN(C)c1c(Cl)cc(/C=C2\C=Cc3ccccc32)cc1Cl was read as PINK1 modulator 0% and ClpP mod 0%.
Cc1cccc(CN2CCN(CC(=O)NCCc3ccc(Cl)cc3)C2=O)c1 was read as PINK1 modulator 1%, ClpP mod -1% and Epigenetic derep 1%.
For COC(=O)C1=C(C)NC(=O)NC1c1ccc(-c2ccccc2Cl)o1 (stereo not drawn) the results were PINK1 modulator 17%, Sfp PPTase inh -20%, Epigenetic derep 13%, VP16 counter -5% and RORgamma inh inconclusive.
CNC(=S)NCCCc1ccccc1 was read as PINK1 modulator 0%, ClpP mod 1%, Sfp PPTase inh -22%, Epigenetic derep -2%, VP16 counter inconclusive and RORgamma inh 16µM*.
Screening O=C(CSc1ncc(-c2ccccc2)[nH]1)Nc1cccc(C(F)(F)F)c1 returned PINK1 modulator 1%, ClpP mod -5% and Epigenetic derep 2%.
Screening COc1ccc(CNC(=O)C2CCCN(c3nnc(C)c4c(C)n(-c5ccc(C)cc5)nc34)C2)cc1 (stereo not drawn) returned PINK1 modulator 0%, ClpP mod inconclusive and Epigenetic derep -2%.
Screening O=C(Nc1nccs1)c1ccc(CSc2nnnn2-c2ccccc2)cc1 returned PINK1 modulator -2%[38.3 µM], ClpP mod -22%, Sfp PPTase inh 13%, Epigenetic derep -1%, VP16 counter 14µM* and RORgamma inh inconclusive.
Screening NC(=O)C1(N2CCCCC2)CCN(C(=O)Nc2ccc(F)cc2F)CC1 returned PINK1 modulator 1%, ClpP mod 1% and Epigenetic derep 6%.
For Cc1nnc(Cl)c2nn(-c3ccccc3F)c(C)c12 the results were PINK1 modulator 1%, ClpP mod 28µM*, Sfp PPTase inh 8%, Epigenetic derep 1%, VP16 counter -14% and RORgamma inh inconclusive.
For Cc1cc(N2CCN(C)CC2)nc(=S)[nH]1 the results were PINK1 modulator 0%, Sfp PPTase inh 50µM*, Epigenetic derep -2%, VP16 counter 17% and RORgamma inh -13%.
Screening NS(=O)(=O)c1ccc(NC(=S)NC2CCCCCC2)cc1 returned PINK1 modulator 1%, ClpP mod -1%, Sfp PPTase inh 25µM*, Epigenetic derep 1%, VP16 counter 2% and RORgamma inh 5%.
CC1=C(C(=O)Nc2ccccc2)C(c2ccco2)NC(=O)N1 (stereo not drawn) was read as PINK1 modulator 0%[38.3 µM] and ClpP mod -1%.
`CCOC(=O)Nc1cc2c(C)cc(=O)oc2cc1C` gave PINK1 modulator -1%, ClpP mod 16µM*, Sfp PPTase inh -14%, Epigenetic derep -3%, VP16 counter 6% and RORgamma inh 10%.
Screening CCCCNc1nc(Oc2ccc(=O)n(C)n2)nc(N2CCOCC2)n1 returned PINK1 modulator 0%, ClpP mod 1% and Epigenetic derep -6%.
For O=C(NCc1ccco1)C1c2ccccc2Oc2ccccc21 the results were PINK1 modulator 12%, ClpP mod 1%, Sfp PPTase inh 40µM*, Epigenetic derep -1%, VP16 counter 1% and RORgamma inh 6%.
`COc1ccc(CCNC(=O)CCn2c(=O)c3ccccc3n(Cc3ccccc3)c2=O)cc1OC` gave PINK1 modulator 0%, ClpP mod -20% and Epigenetic derep 2%.
CCCCCC(=O)Nc1ccc(N2CCN(CC)CC2)c(Cl)c1 was read as PINK1 modulator -2%[38.3 µM], ClpP mod -1%, Sfp PPTase inh 4%, Epigenetic derep -1%, VP16 counter inconclusive and RORgamma inh 44%.
`O=C(CSc1cccc[n+]1[O-])c1cc(Cl)ccc1Cl` gave PINK1 modulator 2%, Sfp PPTase inh -22%, Epigenetic derep inconclusive, VP16 counter inconclusive and RORgamma inh 11µM*.
CCOC(=O)Cn1c(=O)n(C2CCCCC2)c2nc(-c3ccc(OCC)cc3)nc(C(N)=O)c21 was read as PINK1 modulator 2%, ClpP mod 4% and Epigenetic derep -2%.
For Nc1nc(CN2CCC(Cc3ccccc3)CC2)nc(Nc2ccccc2)n1 the results were PINK1 modulator 0%, ClpP mod 1%, Sfp PPTase inh 14%, Epigenetic derep 0%, VP16 counter -26% and RORgamma inh 10µM*.
`N#Cc1c(C(F)(F)F)cc(-c2ccc(F)cc2)nc1SCC(=O)O` gave PINK1 modulator -1%, Sfp PPTase inh 16%, Epigenetic derep 0%, VP16 counter 5% and RORgamma inh -10%.
O=C(Cc1ccccc1)N/N=C/c1ccc2cccc(O)c2n1 was read as PINK1 modulator 4%, Sfp PPTase inh -24%, Epigenetic derep -4%, VP16 counter inconclusive and RORgamma inh 7.9µM*.
